Records with an inconclusive call do not appear. Values without a mark were called inactive. Calls of active or inactive are those of the source. The call rests on the fitted dose curve; in most records, active means well fitted inhibition curve with a large enough effect in the repeat runs; inconclusive means weak or mixed curves; inactive means flat fitted curve, though single readings scatter.
target: Luciferin 4-monooxygenase (Photinus pyralis) (UniProt P08659); experiment: qHTS assay to identify small molecule inhibitors of firefly luciferase (AID 1224835); further: nearly all actives have a fitted effect of over 25% in size; conditions: purified P. pyralis luciferase, luminescence inhibition; series mostly up to 115 µM; activity change, negative = inhibition: at the top concentration
Description: U.S. Tox21 Program National Center for Advancing Translational Sciences [NCATS] NIH Chemical Genomics Center [NCGC] U.S. Environmental Protection Agency [EPA] National Institutes of Environmental Health Sciences [NIEHS] National Toxicology Program [NTP] U.S. Food and Drug Administration [FDA] Tox21 Assay Overview: Firefly (Photinus pyralis) luciferase is one of the most commonly used transcriptional reporters. Firefly luciferase reporter-gene assays are generally considered one of the most sensitive assay types (Wood, 1995; Wood, 1998). However, it was initially observed, in 1991, by Thompson et al., that compounds that resemble the substrates of firefly luciferase (FLuc) can act as competitive inhibitors of the enzyme, and that these compounds, upon interaction with luciferase in the cell, can actually stabilize the protein and increase its half-life. Previous profiling work by other groups to determine the prevalence of compounds that affect FLuc enzymatic activity (PubChem AID 411) identified that ~3% of the MLSMR library (then at ~72K) inhibited FLuc. […] Thus the Tox21 10K library is profiled for activity against FLuc using a biochemical assay of purified FLuc and KM concentrations of FLuc substrates (D-luciferin and ATP).
These assay plates were then treated with 23nL of compound or DMSO using a Kalypsys pin tool, which allows for delivery of a 6-point interplate titration of each compound to the assay plate (quantitative HTS.) 1 uL of firefly luciferase mix (containing 50 mM Tris acetate, pH 7.6, 0.04 uM P. pyralis luciferase, 0.01% Tween, 0.05% BSA and dH2O) was then delivered by FRD to each well. Luciferase activity was then measured using a ViewLux CCD imager.
On the % scale 0 is the no-effect control and ±100 the full control effect.

Luciferin 4-monooxygenase (Photinus pyralis), sequence (P08659 whole entry, looked up): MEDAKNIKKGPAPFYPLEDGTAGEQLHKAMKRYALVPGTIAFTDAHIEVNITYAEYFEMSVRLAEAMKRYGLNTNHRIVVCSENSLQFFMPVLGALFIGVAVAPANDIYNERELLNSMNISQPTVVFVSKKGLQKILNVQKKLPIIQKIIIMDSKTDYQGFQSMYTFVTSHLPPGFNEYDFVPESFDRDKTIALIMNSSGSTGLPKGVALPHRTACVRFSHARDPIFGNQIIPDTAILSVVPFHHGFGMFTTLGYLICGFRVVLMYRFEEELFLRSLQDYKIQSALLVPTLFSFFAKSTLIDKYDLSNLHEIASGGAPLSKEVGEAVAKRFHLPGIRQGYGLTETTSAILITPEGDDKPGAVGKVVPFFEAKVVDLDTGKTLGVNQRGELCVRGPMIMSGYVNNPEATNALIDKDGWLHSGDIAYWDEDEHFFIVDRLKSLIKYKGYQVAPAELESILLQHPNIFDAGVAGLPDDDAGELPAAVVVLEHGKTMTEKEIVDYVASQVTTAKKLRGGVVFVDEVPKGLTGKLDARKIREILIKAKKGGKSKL

Compound | activity change, negative = inhibition | Potency
CCCCC(CC)COS(=O)(=O)O (stereo not given) | 5.9% | –
CCCCCCCCCCCCCCCCCC(=O)OCC(CC)CCCC (stereo not given) | 2.48% | –
N[C@@H](Cc1cc(I)c(O)c(I)c1)C(=O)O | 0.667% [at 52.9 µM] | –
C=C(C)c1ccccc1 | 0.43% | –
CCOc1ncc(F)c(=O)[nH]1 | 3.53% [at 52.9 µM] | –
O=c1[nH]c2cc(C(F)(F)F)c(N3CCOCC3)cc2n(CP(=O)(O)O)c1=O | -1.13% [at 52.9 µM] | –
O=C(O)/C=C/c1ccc(O)c(O)c1 | -5.03% | –
COC(=O)C1=C(C)NC(C)=C(C(=O)OC(C)(C)CN(C)CCC(c2ccccc2)c2ccccc2)C1c1cccc([N+](=O)[O-])c1 (stereo not given) | -0.55% [at 52.9 µM] | –
CCC(C)(C)C(=O)O | 3.03% | –
CC(C)(C)CCCCCCOC(=O)c1ccccc1C(=O)OCCCCCCC(C)(C)C | -0.316% | –
CCOC(=O)N1CCC(Nc2ccc(Cl)cc2N)CC1 | -0.341% [at 52.9 µM] | –
COC(C)(C)OC | 0.917% | –
C/C(C=O)=C\c1ccccc1 | -1.4% | –
CCCCC[C@H](O)/C=C/[C@H]1[C@H](O)CC(=O)[C@@H]1C/C=C\CCCC(=O)O | 0.202% [at 52.9 µM] | –
CCC(Cl)CC(Cl)C(Cl)C(Cl)C(Cl)C(C)Cl (stereo not given) | -6.92% [at 23.6 µM] | –
CCN(CC)CCOC(=O)C(c1ccccc1)c1ccccc1 | -5.71% [at 52.9 µM] | –
CCNc1nc(N)nc(Cl)n1 | 11.4% | –
CC(=O)Oc1cccc(O)c1 | 1.98% [at 52.9 µM] | –
CC(C)(O)CCc1ccccc1 | 0.552% | –
CCN(CC)CCNC(=O)c1cc(Cl)c(N)cc1OC | -6.38% [at 52.9 µM] | –

Compound | activity change, negative = inhibition | Potency
CC1CCCO1 (stereo not given) | 2.68% | –
CC/C=C\C/C=C\C/C=C\CCCCCCCC(=O)OCC | 1.73% | –
CCCCCCCC(=O)Oc1c(Br)cc(C#N)cc1Br | 1.77% | –
Nc1cccc2c(N)cccc12 | – | 39.9 µM (active)
O=C1[C@@H]2[C@H]3CC[C@H](C3)[C@@H]2C(=O)N1CCCCN1CCN(c2ncccn2)CC1 | 3.65% [at 52.9 µM] | –
CCCCCCCCCCCCCC(=O)OCC(O)CO (stereo not given) | -3.44% | –
CCOCCC(=O)OCC | 3.11% | –
CCOC(=O)c1c(N)sc2c1CCN(Cc1ccccc1)C2 | -6.39% [at 52.9 µM] | –
ClC1=C(Cl)C1(Cl)Cl | 8.06% | –
Oc1ccc2c(c1)Cc1ccccc1-2 | – | 31.7 µM (active)
CC(C)C(=O)OCCOc1ccccc1 | -9.38% | –
CC(C)(C)NCC(O)COc1cccc2c1C[C@H](O)[C@H](O)C2 (stereo not given in full) | 3.11% [at 52.9 µM] | –
Cc1cc(CCCOc2c(C)cc(-c3noc(C(F)(F)F)n3)cc2C)on1 | -1.18% [at 52.9 µM] | –
O=C(Oc1ccccc1)c1ccc2ccccc2c1O | – | 2.52 µM (active)
CCCCCCC(O)CCOC(C)=O (stereo not given) | -0.871% [at 300 µM] | –
Cc1c(C2(c3cc(Br)c(O)c(Br)c3C)OS(=O)(=O)c3ccccc32)cc(Br)c(O)c1Br | – | 8.67 µM (active)
CC(C)N=C=NC(C)C | 3.3% | –
NC(=O)c1ccccc1[N+](=O)[O-] | 3.91% | –
COc1ccc(-n2nc(C(F)F)cc2-c2ccc(S(C)=O)cc2)cc1 (stereo not given) | 3.4% | –
CCSC(=O)N(CC)CC | 2.58% | –
